Source: PubChem BioAssay
KCNH2 3.1 block = inhibitors of human KCNH2 3.1 potassium channel isoform. AID 720553. activity change, % (tested at about 1.8 µM). U2OS KCNH2 3.1, thallium flux FluxOr; active compounds read low. hit rate 0.95% among 340,000;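 active = maximum activity change below -70%; inconclusive = maximum activity change from -70% to -50%; inactive = maximum activity change above -50%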;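 note: thallium influx rate constant from kinetic fluorescence after stimulation buffer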
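Measured as rate of thallium-driven FluxOr signal in transduced U2OS cells carrying the 3.1 channel, read kinetically for 2 min upon stimulation; values are rate constants scaled to DMSO control wells.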
hERG WT inh = blocks the wildtype human KCNH2 potassium channel. activity change, % at 1.84 µM. hit rate 0.37% among 340,000. U2OS, BacMam KCNH2, thallium flux FluxOr; active compounds read low. Q12809;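 active = maximum activity change below -70%; inconclusive = maximum activity change between -70% and -50%; inactive = maximum activity change above -50%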
Target sequence (Q12809 whole entry, looked up): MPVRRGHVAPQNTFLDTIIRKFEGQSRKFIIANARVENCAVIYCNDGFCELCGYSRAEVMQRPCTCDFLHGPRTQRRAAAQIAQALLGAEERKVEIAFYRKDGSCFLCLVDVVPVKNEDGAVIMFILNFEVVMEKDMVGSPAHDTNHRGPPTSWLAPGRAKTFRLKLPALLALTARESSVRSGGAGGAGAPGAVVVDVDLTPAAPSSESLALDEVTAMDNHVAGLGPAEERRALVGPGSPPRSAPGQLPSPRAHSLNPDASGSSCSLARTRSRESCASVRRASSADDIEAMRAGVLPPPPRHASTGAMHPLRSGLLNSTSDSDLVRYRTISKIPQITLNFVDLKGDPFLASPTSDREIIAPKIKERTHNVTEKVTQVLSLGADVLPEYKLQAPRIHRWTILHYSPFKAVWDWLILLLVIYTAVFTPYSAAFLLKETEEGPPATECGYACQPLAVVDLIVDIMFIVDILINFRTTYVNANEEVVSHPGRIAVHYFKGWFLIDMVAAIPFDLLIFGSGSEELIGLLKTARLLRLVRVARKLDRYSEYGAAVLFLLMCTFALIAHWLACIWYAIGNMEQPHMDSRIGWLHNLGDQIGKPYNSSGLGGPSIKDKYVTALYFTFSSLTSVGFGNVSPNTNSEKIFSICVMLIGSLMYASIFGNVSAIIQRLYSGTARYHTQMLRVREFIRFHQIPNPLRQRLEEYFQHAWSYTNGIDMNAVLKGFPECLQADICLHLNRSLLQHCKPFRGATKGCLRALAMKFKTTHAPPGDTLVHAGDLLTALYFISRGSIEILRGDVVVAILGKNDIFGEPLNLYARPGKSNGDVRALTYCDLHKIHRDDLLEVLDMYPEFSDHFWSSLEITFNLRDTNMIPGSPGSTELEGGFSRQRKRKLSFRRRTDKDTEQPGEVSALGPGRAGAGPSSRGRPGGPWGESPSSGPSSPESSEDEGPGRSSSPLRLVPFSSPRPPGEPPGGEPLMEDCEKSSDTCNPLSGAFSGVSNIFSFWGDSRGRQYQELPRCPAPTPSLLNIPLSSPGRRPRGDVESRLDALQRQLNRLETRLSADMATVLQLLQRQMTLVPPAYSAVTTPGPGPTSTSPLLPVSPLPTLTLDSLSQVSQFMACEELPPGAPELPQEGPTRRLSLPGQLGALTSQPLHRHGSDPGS
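U2OS cells transduced with wild-type KCNH2 virus are loaded with FluxOr dye for 45 min, and thallium flux is measured in kinetic reads before and after stimulation buffer. Rate constants are normalized to DMSO controls.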
KB-V1 MDR tox = KB-V1 MDR subline cytotoxicity; AID 1347076; hit rate 3.4% among 400,000; KB-V1 MDR cells viability, CellTiter-Glo, 72 h; Potency, µM (top dose mostly 46.1 µM), hits mostly cytotoxic; note: nearly all actives have a fitted effect of over 60% in size
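KB-V1 MDR subline cells in DMEM (phenol-red free, 10% FBS) exposed to compounds in qHTS concentration series for 72 h at 37 degrees C. Viability read by CellTiter-Glo luminescence; concentration-effect curves fitted after normalization and correction.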
MCF10A rereplic = induces DNA re-replication in MCF 10a normal breast cells; MCF 10A DNA re-replication, Hoechst nuclear intensity, 48 h; Potency, µM (titrated, usually from 46.1 µM), most hits filed as activators; hit rate 2.9% among 350,000; note: nearly all actives have a fitted effect of over 50% in size
KB-3-1 tox = KB-3-1 parental cell cytotoxicity; hit rate 1.4% among 400,000; Potency, µM (top dose mostly 46.1 µM), actives largely listed as cytotoxic; KB-3-1 viability, CellTiter-Glo ATP luminescence, 72 h; note: nearly all actives have a fitted effect of over 60% in size
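Screening of KB-3-1 cells (DMEM, 10% FBS, phenol-red free) ran from lowest to highest compound concentration; after 72 h at 37 °C viability was read luminescently and curves fitted.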
SW480 rereplic = DNA re-replication induction in SW480 cells | SW480 DNA re-replication, Hoechst DNA content imaging, 48 h | AID 624297 | Potency, µM (titrated, usually from 46.1 µM), usual class: activators | hit rate 1.8% among 340,000; note: nearly all actives have a fitted effect of over 55% in size
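250 cells/well; 23 nL cpd via pin tool; 48 hr, 37 C, 5% CO2; Hoechst 40 min; imager read of total nuclear intensity, ex 405/em 500-530 nm.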
Hits are given with their value; i = inactive; ? = inconclusive; nt = no result shown; [ ] = another dose, or the depositor's remark. Sampled rows, rich in hits. Any-hit rate of the full collection: about 7.6%. Unless noted, calls come from the whole dose curve; as a rule, active = well fitted curve in the direction sought with a large enough effect; inconclusive = small, poorly fitted or top-dose-only effect, or another doubt; inactive = no such curve, though single readings can be large; an effect the other way counts as inactive or inconclusive.

SMILES | KCNH2 3.1 block | hERG WT inh | KB-V1 MDR tox | MCF10A rereplic | KB-3-1 tox | SW480 rereplic
O=C(CNC(=O)c1cccs1)c1ccc(F)cc1 | i | i | i | 23µM | i | ?
CCc1nc2cccnc2n1-c1ccc(CC(=O)Nc2ccc(C)cc2)cc1 | nt | nt | i | nt | i | nt
CN=C1SC(CC(=O)Nc2c(C)cccc2C)C(=O)N1/N=C/c1cccs1 (stereo unspecified) | i | i | ? | i | i | i
COc1ccc(NC(=O)CSc2nnc3c4c(nc(-c5ccccc5)n23)CC(C)(C)OC4)cc1 | i | i | 2.91µM | i | i | ?
CCN(CC)S(=O)(=O)c1cccc(NC(=O)c2ccc(Br)cc2)c1 | i | i | 6.5µM | i | i | i
CC[C@@H]1C(c2ccccc2)=NN(c2ccc(Br)cc2)[C@H]1C(=O)N1CCOC1=O | i | i | i | 9.2µM | i | i
CCN(CC)CCCNC(=O)c1cc2c(-c3cccc(OC)c3)nn(C)c2s1 | i | i | i | ? | i | ?
Cc1ccc(S(=O)(=O)N2[C@@H](CO)CO[C@H]2CC(=O)c2ccccc2)cc1 | nt | nt | i | nt | i | nt
Cc1ccc(OCC(=O)N/N=C/c2ccc([N+](=O)[O-])o2)cc1 | i | i | ? | i | i | i
Cc1cccc(OCc2ccc(C(=O)N3CCOCC3)o2)c1 | i | i | i | i | i | i
Cc1ccc(C)c(S(=O)(=O)N2CCCCC2CCNC(=O)C(=O)NCc2ccccc2)c1 (stereo unspecified) | i | i | ? | ? | 26µM | ?
CC(C)CNC(=O)c1cccc(NC(=O)CCc2ccccc2)c1 | i | i | i | i | i | i
O=S(=O)(c1ccc(NC(=S)N/N=C/c2c3ccccc3cc3ccccc23)cc1)N1CCOCC1 | i | i | ? | ? | 3.66µM | 13µM
OC(CSc1ccccc1)CN1CCN(c2ccc(Cl)cc2)CC1 (stereo unspecified) | -86 | i | i | i | i | ?
C/C(Sc1nnc(Cc2ccccc2)o1)=C(\O)c1ccccc1 | i | i | i | i | i | i
CC(Oc1ccc(C#N)cc1)C(=O)N1CC=C(c2ccccc2)CC1 (stereo unspecified) | i | i | 13µM | 16µM | 16µM | ?
CCOc1ccccc1NC(=O)c1c(NC(=O)COc2ccccc2)sc2c1CCCCC2 | nt | nt | ? | nt | 4.6µM | nt
O=C(c1ccc(Br)c([N+](=O)[O-])c1)N1CCN(Cc2ccccc2)CC1 | i | i | i | i | i | i
Cc1nc2c(-c3ccc(F)cc3)c(C)nn2c(C)c1CCC(=O)N1CCC(Cc2ccccc2)CC1 | i | i | i | 20.6µM | ? | i
Nc1nc(NC(=O)c2ccc(F)cc2)ns1 | i | i | i | i | i | i
Cc1ccc(S(=O)(=O)N/N=C2/CC(c3ccccc3)Oc3ccccc32)cc1 (stereo unspecified) | -110 | i | i | ? | i | i
COc1cc(Br)cc(C=Nc2cccc(C(F)(F)F)c2)c1O | i | i | i | 20.6µM | ? | i
COc1cccc(-c2c(-c3ccccc3OC)ncn2Cc2cccc(-c3ccccc3)c2)c1 | nt | nt | 13µM | nt | ? | nt
Cc1c(C(=O)N2CCN(c3ccc(C(F)(F)F)cn3)CC2)oc2ccccc12 | i | i | i | 23.1µM | i | i
O=C(CCl)Nc1ncc(S(=O)(=O)c2ccc([N+](=O)[O-])cc2)s1 | i | i | i | ? | i | ?
SMILES | KCNH2 3.1 block | hERG WT inh | KB-V1 MDR tox | MCF10A rereplic | KB-3-1 tox | SW480 rereplic
Cc1ccc(C(C)NC(=O)CSc2ccc(S(=O)(=O)N3CCOCC3)cn2)cc1C (stereo unspecified) | i | i | 18.4µM | i | i | i
CCC(=O)N1CCCc2cc(S(=O)(=O)N3CCC(C(=O)NC4CCCCC4)CC3)ccc21 | nt | nt | ? | nt | i | nt
COC(=O)c1cn(NC(=O)C2CCC(C(C)(C)C)CC2)c(=O)c2ccccc12 (stereo unspecified) | i | i | i | i | i | i
COc1ccc(CC(=O)Nc2cccc(/C(C)=N/NC(=O)C3(C)CC3(Br)Br)c2)cc1 (stereo unspecified) | i | i | i | i | i | i
COc1ccccc1OCCn1cc(/C=C(\C#N)C(=O)NCc2cccs2)c2ccccc21 | i | i | 18µM | i | i | i
CCOc1ccc(CC(=O)N/N=C(\C)c2cccnc2)cc1OCC | i | i | i | 21µM | i | i
CCN(CC)c1ccc2c(C)cc(=O)oc2c1 | i | i | ? | 26µM | i | ?
C=C(C)Cn1c(SCC(=O)c2ccc(OC)cc2)nc2sc3c(c2c1=O)CCCC3 | nt | nt | i | nt | i | nt
O=C(O)c1ccc(Cl)c(N2C(=O)Nc3ccccc3N2O)c1 | i | i | i | i | i | i
CC(=O)N1CCc2c(sc(NC(=O)c3ccc([N+](=O)[O-])o3)c2C#N)C1 | i | i | i | 1.5µM | ? | 2.3µM
COc1cc(NC(=O)Cn2nc(C(F)(F)F)c(Br)c2C)cc([N+](=O)[O-])c1 | i | i | 18µM | i | i | i
CCCN(CCC)S(=O)(=O)c1ccc(C(=O)N2CCCc3ccccc32)cc1 | i | i | ? | 23µM | ? | ?
C(=C\c1ccccc1)/CN1CCN(C(c2nnnn2C2CCCCC2)C2CC2)CC1 (stereo unspecified) | nt | nt | 18µM | nt | i | nt
CCCN(CCC)CC(O)COc1ccc([N+](=O)[O-])cc1 (stereo unspecified) | ? | -75 | i | i | i | i[9.22 µM]
S=C(NCCc1ccccc1)N1CCN(C(=S)NCCc2ccccc2)CC1 | i | i | i | i | i | i
COC(=O)c1ccc(-c2sc3nc(N4CCOCC4)c4c(c3c2N)CC(C)(C)OC4)o1 | i | i | i | ? | i | 0.71µM
CCOC(=O)Nc1ccc(C(=O)c2ccncc2)cc1 | i | i | i | i | i | ?
O=C(c1cccn(Cc2ccc(Cl)c(Cl)c2)c1=O)N1CCOCC1 | i | i | ? | i | ? | i
CCN(C(=O)CSc1nc(C)c(C)c(C)n1)C1CCS(=O)(=O)C1 (stereo unspecified) | i | i | i | i | i | i
Cc1ccc(C)c(S(=O)(=O)N2CCN(C(=O)CCNC(=O)c3ccc(Br)cc3)CC2)c1 | i | i | ? | ? | i | i
COc1ccc(-c2cc(C3CCN(c4ccc(C(C)=O)cc4[N+](=O)[O-])CC3)[nH]n2)cc1 | i | i | 14.6µM | i | ? | i
CC(Oc1cc(-c2ccccc2)cc2ccccc12)C(=O)N1CCOCC1 (stereo unspecified) | i | i | 6.51µM | i | ? | i
CC(C)CNC(=O)c1cccc(NC(=O)c2ccc(Cl)c([N+](=O)[O-])c2)c1 | i | i | 21µM | ? | i | i
O=C(O)c1cc(N/N=C/c2ccc(-c3ccc(F)cc3)o2)ccc1Cl | i | i | i | 18µM | i | 18µM
CCCCN(C)Cc1c(O)ccc2c(-c3ccccc3)cc(=O)oc12 | i | i | 10µM | i | ? | i
